{"source": "PubChem BioAssay (NCI)", "note": "Where “and” joins values, the source holds several entries; their conditions need not be identical. Equal entries are not always repeated. Compounds without any hit were thinned out: in the full panel of roughly 83,000, 20% have a hit.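 96-well plates, one dose, 48 hours. Percent growth reported; active if below 10.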 Calls of active or inactive are those of the source.", "data": [{"test_system": "UACC-62 melanoma", "assay": "NCI-60 one-dose screen, 48 h (100 = growth as untreated, 0 = no growth, -100 = all killed)", "conditions": "10 µM unless noted", "values": [{"smiles": "C=C(CO)C(=O)OC1CC(=C)C2CC(O)C(C)C2C2OC(=O)C(=C)C12", "note": "(stereo not given)", "growth": "60.1% [100 µM] (inactive) and -100% [100 µM] (active)"}, {"smiles": "CC1=CC[C@@H]2[C@@H](CC[C@@]2(C)O)C(C)(C)[C@H]1CC[C@@H]1[C@@]2(C)CCC(=O)C(C)(C)O[C@@H]2CC[C@]1(C)O", "growth": "-76.1% [100 µM] (active) and -100% [100 µM] (active)"}, {"smiles": "COc1ccc(Nc2nc3ccc(C(F)(F)F)cc3nc2C(=O)O)cc1", "growth": "-46.2% [100 µM] (active) and -91.5% [100 µM] (active)"}, {"smiles": "CC1(C)CCC[C@]2(C)[C@@H](C=O)C(C=O)=CC[C@@H]12", "growth": "-87.9% [100 µM] (active) and 4.13% [100 µM] (active)"}, {"smiles": "N=C1C(=N)c2ccccc2-c2ccccc21", "growth": "53.6% [100 µM] (inactive) and -56.4% [100 µM] (active)"}, {"smiles": "COc1ccc2c(c1)C(OC)C1c3c(cc4c(c3-2)OCO4)CCN1C", "note": "(stereo not given)", "growth": "-93.1% [100 µM] (active) and -89.5% [100 µM] (active)"}, {"smiles": "O=C(/C=C/c1ccccc1)CCC1C(=O)c2ccccc2C1=O", "growth": "41.6% [100 µM] (inactive) and 19.1% [100 µM] (inactive)"}, {"smiles": "C=C(C)C1CC2(C)C(C)CC(O)CC2C(OC(=O)C=C(C)C)C1O", "note": "(stereo not given)", "growth": "9.73% [100 µM] (active) and 41.9% [100 µM] (inactive)"}, {"smiles": "On1c(-c2ccccc2)nc2ccccc2c1=S", "growth": "-68.5% [100 µM] (active) and -97.5% [100 µM] (active)"}, {"smiles": "CCOc1ccc(NC(=O)/C(=N\\N)C(C(=O)OC)c2nc3ccc(Cl)cc3[nH]c2=O)cc1", "note": "(stereo not given)", "growth": "79.7% [100 µM] (inactive) and 57.3% [100 µM] (inactive)"}, {"smiles": "C=C1C(=O)OC2CC1C(OC(=O)/C=C/c1ccccc1)C/C(C)=C/CC/C(C)=C/CCC2(C)O", "note": "(stereo not given)", "growth": "-95.6% [100 µM] (active) and -90.1% [100 µM] (active)"}, {"smiles": "CN1CCc2cc3c(c4c2C1C(O)c1ccccc1-4)OCO3", "note": "(stereo not given)", "growth": "-88.3% [100 µM] (active) and -88.4% [100 µM] (active)"}, {"smiles": "O=C(CCc1ccccc1)ON1C(=S)NC(c2ccccc2)(c2ccccc2)C1=S", "growth": "-47.5% [100 µM] (active) and -5.8% [100 µM] (active)"}, {"smiles": "Cc1ccc(/C=N/Nc2cc(C)c3cccc(C)c3n2)s1", "growth": "-91.7% [100 µM] (active) and -100% [100 µM] (active)"}, {"smiles": "COc1ccc(OC)c(Cc2cnc3nc(N)nc(N)c3c2C)c1", "growth": "1.25% [100 µM] (active) and -100% [100 µM] (active)"}]}]}
